# Assay outcomes deposited in PubChem by The Scripps Research Institute Molecular Screening Center.
# A selection: hits, their analogues and other compounds. The true share with any hit is near 3.5%.
# TEAD-YAP inh – TEAD-YAP interaction inhibition; HEK-TIYL cells, TEAD-Gal4/YAP UAS-luciferase luminescence; inhibition, % at 9.12 µM; 1.4% of 640,000 active; AID 1259422; in the data active = inhibition above about 32%;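 note: 0% = median of test compound wells and 100% = reference inhibitor wells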
# FBW7 activator – activators of human E3 ligase FBW7. AlphaScreen FBW7–phospho-cyclin E peptide binding, activator screen. normalized activity (activation), % at 26.1 µM. 0.13% of 650,000 active; in the data active = normalized activity above about 1.9%;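 note: purified mutant Fbw7 with reduced substrate affinity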
# MITF inh – blocks human microphthalmia-associated transcription factor; 0.91% of 650,000 active; inhibition, % at 2.6 µM; O75030; AlphaScreen MITF homodimerization, bead proximity signal; in the data active = inhibition above about 50%;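 note: 0% = vehicle wells with protein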
# GPR151 ag – activates the human receptor GPR151; 1% of 650,000 active; PathHunter beta-arrestin GPR151 cells, luminescence; Q8TDV0; AID 1508602; activation, % at 11.2 µM; in the data active = activation above about 4.9%;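 note: 0% = median of compound wells and 100% = cells with positive control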
# GPR151 conf act – confirmation of human GPR151 activators; shares compounds with GPR151 ag; GPR151 PathHunter beta-arrestin cells, luminescence, 90 min; % of EA-reagent control over plate median; activation, % at 11.2 µM; 6,700 tested, under 10 active;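 active = mean percent activation across replicates above the confirmation screen cutoff of 4.91%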
# GPR119 ag – activates human GPR119 in a GPR151 counter-screen; shares compounds with GPR151 ag; GPR119 PathHunter beta-arrestin cells, luminescence, 90 min; 0 = compound-well median, 100 = enzyme-acceptor control; activation, % at 11.2 µM; 0.3% of 6,700 active;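 active = mean percent activation in the counterscreen above 29.09%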;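 note: counterscreen on off-target GPR119 to flag nonselective hits from the GPR151 activator screen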
# Starred values were filed as active, the others as inactive; nt = not tested or not shown; ! = a repeat was not active.
SMILES,TEAD-YAP inh,FBW7 activator,MITF inh,GPR151 ag,GPR151 conf act,GPR119 ag
O=C(NCCC1=CCCCC1)c1cccnc1SCc1ccccc1F,-6,0,2,5.4*,0,-4
O=C1CC(c2ccccc2C(F)(F)F)c2ccccc2N1 (configuration not stated),-8,0,17,-1,nt,nt
Cc1cccc(Nc2ccc(N3CCN(C(=O)c4ccc(Br)o4)CC3)nn2)n1,-6,1,-3,0,nt,nt
CCC(=O)Oc1ccc(NC(=O)Oc2ccccc2)cc1,-6,0,6,2,nt,nt
CCc1ccc(NC(=O)CSc2nc3ccc(N4CCCCC4)cc3c(=O)n2Cc2ccccc2)cc1,12,0,0,-1,nt,nt
COc1ccc(OC)c(/C=C\c2onc(C)c2[N+](=O)[O-])c1,2,0,-17,8.9*,0,-8
COCCN1CCN(Cc2nc(NCc3ccc(C)o3)c3ccccc3n2)CC1,-10,-1,-5,11*,0,23
Cc1ccc(Cn2nnc3c(=O)n(CC(=O)Nc4ccc5c(c4)OCCO5)cnc32)cc1,-3,0,-19,-1,nt,nt
COc1cccc2c1OC1(CCN(C(=O)Cc3ccc(F)cc3)CC1)OC2,0,0,4,2,nt,nt
COc1cccc(/C=N/NC(=O)c2ccn(C)n2)c1O,-30,0,9,-1,nt,nt
Nc1ccc2c(c1)S(=O)(=O)c1cc(N)ccc1O2,-59,0,3,7.4*,0,-6
Cc1ccc(-c2nc3cc(Cl)c(Cl)cc3nc2-c2ccc(C)cc2)cc1,4,0,8,-1,nt,nt
C=CCOC(=O)C1=C(C)NC(=S)NC1c1ccccc1OCC (configuration not stated),1,0,3,-1,nt,nt
COC(=O)[C@@H]1CCCN1C(=O)CC1(c2ccccc2)CC(=O)N(CCn2ccnc2)C1=O (some centres not stated),10,0,3,1,nt,nt
CCC(C)c1ccc(NC(=O)CN(C)CC(=O)Nc2cccc(OC)c2)cc1 (configuration not stated),-1,0,33,6.1*,1,-3
Cc1ccc(N2C(=O)c3ccccc3NC2c2ccc(O)cc2)cc1 (configuration not stated),-10,0,4,-3,nt,nt
COc1ccc2c(CNCc3ccc(F)cc3)c(C(=O)O)n(Cc3ccc(C)cc3)c2c1,6,0,1,7.8*,0,2
O=C(Nc1ccc(N2CCOCC2)cc1)c1ccnc(N2CCOCC2)c1,-8,0,10,5.5*,-1,6
CCn1c(SCC(=O)c2ccccc2)nnc1C(C)C,-15,0,-9,13*,1,9
COC(=O)c1ccc(C2NC(=O)NC(O)(C(F)(F)F)C2C(=O)c2ccc(F)cc2)cc1 (configuration not stated),-3,0,-7,6.2*,1,2
Cc1cccc(C(=O)NCc2ccc(Cl)cc2)c1[N+](=O)[O-],5,0,10,-2,nt,nt
CC(=O)Nc1ccc(NC(=O)c2cccc(N3CCCC3CO)n2)cc1 (configuration not stated),9,0,-6,5.6*,0,-4
CS(=O)(=O)N(CC(=O)N1CCOCC1)c1ccc(Oc2ccccc2)cc1,-5,0,2,1,nt,nt
O=C(O)c1cc(C2COc3ccccc3O2)nc2ccc(-c3cn[nH]c3)cc12 (configuration not stated),4,0,21,13*,1,3
CCOC(=O)Cc1c(C)c2ccc(N(CC)CC)cc2oc1=O,-10,1,-14,7.2*,0,10
SMILES,TEAD-YAP inh,FBW7 activator,MITF inh,GPR151 ag,GPR151 conf act,GPR119 ag
COC(=O)CN(c1ccc(I)cc1)S(=O)(=O)c1ccccc1,1,0,3,0,nt,nt
COc1ccccc1S(=O)(=O)Cc1ccc(C(=O)N2CCOCC2)o1,-17,0,-7,46*,0,6
Cc1ccc2c(NC(=O)c3ccc(Cl)cc3)noc2n1,-30,0,-6,7.1*,0,-10
O=S(=O)(CCOc1ccccc1)N1CCN(c2ncccn2)CC1,2,0,1,6.2*,0,-4
COCCNCCCCOc1c(C)cccc1C(C)(C)C,-6,0,26,0,nt,nt
CCOc1cc(N2CCN(C(=O)c3ccc(OC)c(OC)c3)CC2)nc(C)n1,2,0,6,1,nt,nt
COc1ccc2[nH]c(=O)c(CN(C(C)=O)c3ccccc3C)cc2c1,3,0,-2,0,nt,nt
C#CCOc1cc(OC)c(OC)c(OC)c1,2,0,8,5.6*,-1,-5
CCOc1ccc(CC(=O)N(CCCN2CCOCC2)c2nc3ccc(F)cc3s2)cc1,-61,0,13,-1,nt,nt
COc1ccc(-c2nc(NCc3nc4ccccc4[nH]3)c3ncn(-c4ccsc4)c3n2)cc1,27,0,16,1,nt,nt
CCOc1ccc(/C=N/NC(=O)C(=O)NC2CC2)cc1,-1,0,19,5.7*,1,4
O=C1NC(=O)N(CCC2=CCCCC2)C1=O,-1,0,-7,10*,0,-4
Cn1cnnc1Sc1ccc([N+](=O)[O-])c2cnccc12,2,0,-4,0,nt,nt
NC(=O)c1cccn1Cc1ccccc1Cl,-7,0,-4,5.2*,-1,25
CC(C)N(CCNc1nc(NCc2cccnc2)nc2nc[nH]c12)C(C)C,4,0,-4,6.2*,0,-2
O=C(CSC1CC(=O)N(c2ccc(Cl)cc2)C1=O)Nc1ccc(F)cc1 (configuration not stated),14,0,9,1,nt,nt
c1cc2c(cc1CN1CCOCC1)CN(Cc1ccc(CN3CCCC3)s1)CCO2,2,0,8,4,nt,nt
CCCC(c1nnnn1CCOC)N1CCN(c2cccc(C(F)(F)F)c2)CC1 (configuration not stated),-9,0,0,5.4*,-1,-11
CCOc1ccccc1-n1c(=S)sc2c(=O)n(-c3ccc(F)cc3)c(SCC(=O)NCc3ccco3)nc21,-2,0,-1,5.4*,1,12
CCC(C)NC(=O)Cn1nc(-c2ccccc2)ccc1=O (configuration not stated),4,0,7,8.5*,0,-1
NC(=O)NC(CC(=O)O)c1ccc(Cl)cc1 (configuration not stated),9,0,-6,7.7*,0,-4
O=C(O)CCCc1c[nH]c2ccccc12,-6,0,7,5.0*!,0,3
O=C(Nc1ccc(F)cc1)c1cnc(N2CCN(c3ccccn3)CC2)c2ccccc12,0,0,17,0,nt,nt
